The source of these data is PubChem BioAssay (NCATS).

Each structure is given as a SMILES string. Records with an inconclusive call do not appear. Calls of active or inactive are those of the source. The call rests on the fitted dose curve; in most records, active means well fitted curve in the direction sought with a large enough effect; inconclusive means small, poorly fitted or top-dose-only effect, or another doubt; inactive means no such curve, though single readings can be large; an effect the other way counts as inactive or inconclusive.

In assay [1] the test system is MCC-13. Kind of assay: qHTS assay to identify novel small-molecules to repurpose for Merkel cell carcinoma treatment (AID 1296009). Further: nearly all actives have a fitted effect of over 60% in size. The note with it: MCC and control cell lines, CellTiter-Glo viability, 72 h; series mostly up to 46 µM. The procedure, abridged: (§1)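 Luminescence from CellTiter-Glo, read 10 min after addition at room temperature, reported viability following a 72 hr, 37 degree celsius treatment with NPC or MIPE compounds in titration; values normalized to plate controls.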

In assay [2] the test system is MCC-26. The assay is described as above. Conditions: MCC and control cell lines, CellTiter-Glo viability, 72 h; series mostly up to 46 µM. In a few lines:
as §1

For assay [3], the system named is MKL-1. The assay is described as above. Conditions: MCC and control cell lines, CellTiter-Glo viability, 72 h; series mostly up to 46 µM. The procedure, abridged:
as §1
For orientation: Cellular ATP, detected with luciferase, serves as a proxy for viable cell number.

The subject of assay [4] is UISO. The assay is described as above. Conditions: MCC and control cell lines, CellTiter-Glo viability, 72 h; series mostly up to 46 µM. In a few lines: as §1
Assay [5] relates to CAOV3. As to the kind of experiment: Primary qHTS to identify gynecologic anti-cancer compounds using libraries of approved drugs and bioactive compounds (AID 1345084). Further: nearly all actives have a fitted effect of over 55% in size. Conditions: Gynecologic cancer cell panel viability, ATPlite luminescence, 48 h; series mostly up to 57.5 µM. In a few lines:
(§2)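 In this quantitative HTS, cell killing is estimated from loss of ATP-dependent luciferase light. Cells see five compound concentrations over a 48 h exposure.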

Assay [6] relates to CASKI. Described as above. Conditions: Gynecologic cancer cell panel viability, ATPlite luminescence, 48 h; series mostly up to 57.5 µM. In a few lines: as §2
The test system of assay [7] is Es-2. The assay is described as above. Conditions: Gynecologic cancer cell panel viability, ATPlite luminescence, 48 h; series mostly up to 57.5 µM. In a few lines:
as §2

Assay [8] relates to HeLa. The description is as above. The note with it: Gynecologic cancer cell panel viability, ATPlite luminescence, 48 h; series mostly up to 57.5 µM. The procedure, abridged: as §2
In assay [9] the test system is Hek293T. The description is as above. The note with it: Gynecologic cancer cell panel viability, ATPlite luminescence, 48 h, control line for the selectivity index; series mostly up to 57.5 µM. The procedure, abridged: as §2
In assay [10] the test system is JEG-3. The assay is described as above. Conditions: Gynecologic cancer cell panel viability, ATPlite luminescence, 48 h; series mostly up to 57.5 µM. In a few lines: as §2
Assay [11] relates to OV90. The assay is described as above. The note with it: Gynecologic cancer cell panel viability, ATPlite luminescence, 48 h; series mostly up to 57.5 µM. The procedure, abridged:
as §2

The subject of assay [12] is SKOV3. The assay is described as above. The note with it: Gynecologic cancer cell panel viability, ATPlite luminescence, 48 h; series mostly up to 57.5 µM. The procedure, abridged:
as §2

The subject of assay [13] is Tov-21-G. Described as above. The note with it: Gynecologic cancer cell panel viability, ATPlite luminescence, 48 h; series mostly up to 57.5 µM. The procedure, abridged: as §2
In assay [14] the test system is MKL-2. As to the kind of experiment: qHTS assay to identify novel small-molecules to repurpose for Merkel cell carcinoma treatment (AID 1296009). Further: nearly all actives have a fitted effect of over 60% in size. The note with it: MCC and control cell lines, CellTiter-Glo viability, 72 h; series mostly up to 46 µM. The procedure, abridged: as §1
(In general: In qHTS, concentration-response curves come from the screen itself.)

Assay [15] deals with C33A. Kind of assay: Primary qHTS to identify gynecologic anti-cancer compounds using libraries of approved drugs and bioactive compounds (AID 1345084). Further: nearly all actives have a fitted effect of over 55% in size. Conditions: Gynecologic cancer cell panel viability, ATPlite luminescence, 48 h; series mostly up to 57.5 µM. The procedure, abridged: as §2
Assay [16] relates to NIH3T3. Kind of assay: qHTS assay to identify novel small-molecules to repurpose for Merkel cell carcinoma treatment (AID 1296009). Further: nearly all actives have a fitted effect of over 60% in size. The note with it: MCC and control cell lines, CellTiter-Glo viability, 72 h; at 44.8 µM (top of the series). The procedure, abridged:
as §1

Assay [17] has as its system WaGa. The assay is described as above. The note with it: MCC and control cell lines, CellTiter-Glo viability, 72 h; series mostly up to 46 µM. The procedure, abridged:
as §1

The test system of assay [18] is PA-1. Kind of assay: Primary qHTS to identify gynecologic anti-cancer compounds using libraries of approved drugs and bioactive compounds (AID 1345084). Further: nearly all actives have a fitted effect of over 55% in size. The note with it: Gynecologic cancer cell panel viability, ATPlite luminescence, 48 h; series mostly up to 57.5 µM. In a few lines: as §2
Potency means the concentration at half of the fitted maximal effect.

As for `C[C@@]12C(=O)OC(=O)[C@]1(C)C1CCC2O1`, the Potency is 3.76 µM (active) in assay [1]; 4.22 µM (active) in assay [2]; 3.76 µM (active) in assay [3]; 2.66 µM (active) in assay [4]; 0.631 µM (active) in assay [5]; 6.31 µM (active) in assay [6]. In addition, the Potency in [7] is 10 µM (active); in assay [8], 3.55 µM (active); in [9] it was 10 µM (active); in assay [10] it was 11.2 µM (active); in assay [11] it was 3.16 µM (active); in assay [12], 8.91 µM (active). Moreover, in assay [13], the Potency was 8.91 µM (active).
For the molecule `CN1CCN(C2=Nc3ccccc3Sc3ccc(Cl)cc32)CC1`, the Potency entry in [1], in assay [2], in [3], in [14], in [4] and in assay [15] was “inactive” throughout. Also, the Potency result in [5], in assay [6], in [7], in [8], in assay [9] and in assay [10] was “inactive” in each case. Besides, the Potency entry in assay [11], in assay [12] and in assay [13] was “inactive” each time.
With `Oc1ccccc1C=NCc1ccccc1`, the Potency result in assay [1], in assay [3], in assay [14], in assay [4], in assay [17] and in assay [15] was “inactive” in each case. Further, the Potency entry in [5], in assay [6], in assay [7], in assay [8], in assay [9] and in assay [10] was “inactive” in each case. Moreover, the Potency entry in [12] and in [13] was “inactive” each time. Moreover, the molecule was classed as inactive in [16].
Consider `C[C@H]1O[C@@H](O[C@H]2CC[C@@]3(C)[C@H](CC[C@@H]4[C@@H]3C[C@@H](O)[C@]3(C)[C@@H](C5=CC(=O)OC5)CC[C@]43O)C2)C[C@H](O)[C@@H]1O[C@H]1C[C@H](O)[C@H](O[C@H]2C[C@H](O)[C@H](O[C@@H]3O[C@H](CO)[C@@H](O)[C@H](O)[C@H]3O)[C@@H](C)O2)[C@@H](C)O1`, for which the Potency in assay [1] is 0.335 µM (active); in assay [2], 0.668 µM (active); in assay [3] it was 0.531 µM (active); in assay [14] it was 0.299 µM (active); in assay [4], 0.299 µM (active); in assay [15] it was 0.282 µM (active). Further, the Potency in [5] was 0.501 µM (active); in assay [6] it was 1.58 µM (active); in assay [7] it was 0.447 µM (active); in assay [8], 0.355 µM (active); in assay [9], 0.355 µM (active); in assay [11], 1.58 µM (active). Besides, the Potency in [18] is 0.316 µM (active); in [12], 0.282 µM (active); in assay [13], 0.316 µM (active).
In the case of `C[N+]1(CC2COC(c3ccccc3)(C3CCCCC3)O2)CCCCC1` (centres undefined), the Potency entry in [1], in [2], in assay [15], in assay [6], in assay [7] and in [8] was “inactive” each time. The Potency entry in [9], in assay [10], in assay [12] and in [13] was “inactive” each time. In addition, the Potency in [3] was 10.6 µM (active); in [14], 5.96 µM (active); in [17], 18.8 µM (active).
Turning to `CC(C)n1c(/C=C/[C@@H](O)C[C@@H](O)CC(=O)O)c(-c2ccc(F)cc2)c2ccccc21`, the Potency in [1] was 9.44 µM (active); in assay [2], 13.3 µM (active); in [3], 13.3 µM (active); in assay [4] it was 3.35 µM (active); in assay [11], 8.91 µM (active). The Potency result in assay [6], in assay [7], in assay [9], in [12] and in assay [13] was “inactive” in each case.
On to `CCCCCCCCCCCCOCCOCCOCCOCCOCCOCCOCCOCCOCCO`, for which the Potency entry in assay [1], in [2], in assay [5], in assay [10] and in [13] was “inactive” throughout. The Potency in assay [17] is 21.1 µM (active); in [11] it was 28.2 µM (active).
Consider `Cn1c(=O)c2[nH]c(Br)nc2n(C)c1=O`, for which the Potency result in assay [1], in [3], in assay [14], in [4], in [17] and in [15] was “inactive” in each case. Moreover, the Potency entry in [5], in assay [6], in assay [7], in assay [8], in assay [9] and in assay [10] was “inactive” in each case. Moreover, the Potency result in assay [11], in assay [18], in assay [12] and in assay [13] was “inactive” throughout.
